# PGC1a acetyl inh – lowers PGC1a acetylation signal in U2OS cells; actives 0.17% (n = 350,000); AID 651687; inhibition, % at 15.6 µM; AlphaScreen anti-acetyl-lysine; with virally co-expressed GCN5 acetyltransferase;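 active = every replicate shows inhibition of at least 40%; inconclusive = mean inhibition at least 40% but some replicate below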;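 also: 0% = neutral control wells and 100% = positive control wells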
# PAX8 inh HTS – inhibitors of PAX8 transcriptional activity in RMG-I cells | inhibition, % at 12.6 µM | actives 1.2% (n = 360,000) | RMG-I TPO-luciferase reporter, SteadyGlo, 24 h;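 active = mean replicate inhibition at least 60% with every replicate also reaching 60%; inconclusive = only one of the two criteria is met; inactive = mean below 60% and not all replicates reaching 60%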;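 also: luciferase light reporting Pax8 driven TPO promoter activity; plate controls were median of neutral control wells for no effect and mitoxantrone controls for full effect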
# GSIS activator – primary screen for activators of insulin secretion dependent on glucose, INS-1E cells, GLuc reporter luminescence; INS-1E GLuc reporter insulin secretion, 2-3 h; activation, % at 16.6 µM; actives 0.61% (n = 370,000); AID 743287;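 active = lowest replicate activation of at least 40%, so every replicate reaches that level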;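 also: 0% = median of neutral control wells and 100% = median of IBMX positive control wells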
# F508del corr – CFTR F508del correction in bronchial cells; activity (quench increase), % at 7.58 µM; CFBE cells, YFP halide quenching; stimulated with forskolin plus potentiator P3; % fluorescence drop versus neutral controls; AID 720511; actives 0.36% (n = 350,000);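 active = mean added fluorescence quench of at least 8% versus neutral control, with both replicates also reaching 8%; inconclusive = only one of the mean or replicate conditions met; inactive = mean below 8% and not both replicates reaching 8%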;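 also: cells transiently co-express mutant CFTR-F508del with the halide-sensitive YFP; corrector assay measuring rescue of mutant channel to the surface after 24 h compound exposure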
# HIV Env fusion – inhibitors of HIV Env-mediated cell fusion; HeLa-JRFL Env/CEM21 cell fusion, luciferase; inhibition, % at 12.3 µM; actives 1.1% (n = 360,000);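 active = mean replicate inhibition score of at least 50 and every replicate individually at or above 50; inconclusive = only one of the two criteria met; inactive = mean below 50 and not all replicates reaching 50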;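 also: 0% = plate neutral controls and 100% = maraviroc near 300 nM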
# EWS-Fli block – blocks EWS/Fli oncoprotein-driven transcription; A673 NR0B1-luciferase reporter, viability-normalised; inhibition, % at 12.6 µM; actives 0.67% (n = 350,000); AID 651661;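 active = mean inhibition of at least 50% after viability correction, with every replicate also passing that limit; inconclusive = mean reaches 50% but only one of two replicates passes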;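 also: firefly luciferase signal divided by Alamar Blue viability fluorescence both relative to DMSO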
# * marks the source's active call; other numbers are inactive results; ? = inconclusive; / = no result given; [ ] = dose if it differs, or a comment. An excerpt weighted towards active compounds, which were near 2.7% of everything screened.
SMILES,PGC1a acetyl inh,PAX8 inh HTS,GSIS activator,F508del corr,HIV Env fusion,EWS-Fli block
CCOC(=O)C1=C(CC)Nc2ccccc2N=C1NC(=O)c1oc2ccccc2c1C,-9.9,64.5*,4.9,4.6,-5.7,8.2
CCNC(=O)[C@H]1[C@H](CO)[C@H]2Cn3c(ccc(C4=CCCC4)c3=O)[C@@H]1N2C(=O)CC,/,-9.3,10.4,-0.1,/,-4.2
CCCN1C[C@@H](C)[C@@H](OC)CN(C)C(=O)c2ccc(NC(=O)C3CC3)cc2OC[C@@H]1C,-5.9,12.3,5.6,1.1,/,-5.3
Oc1c(C(Nc2cccc(C(F)(F)F)c2)c2cccnc2)ccc2cccnc12 (configuration not stated),/,13.4,-1.4,/,-5.1,/
COc1cc(/C=C2\SC(=S)N(CCC(=O)N3CCCCC3)C2=O)cc(OC)c1OC,/,100.0*,-2.5,0.3,38.6,3.7
COc1cc(Nc2c3c(nc4ccccc24)CCC3)cc(OC)c1OC,-33.5,-15.0,-16.7,8.6*,-270.9,?
C[C@@H](NC(=O)C[C@H]1CC[C@H]2[C@@H](COC[C@H](O)CN2C(=O)Nc2ccccc2)O1)c1ccccc1,2.7,1.7,1.3,-3.3,/,-4.8
OC(CNCCC1C=Nc2ccccc21)Cn1c2ccc(Cl)cc2c2cc(Cl)ccc21 (configuration not stated),/,-10.6,647.4*,/,2.5,/
C[C@H]1CN([C@@H](C)CO)C(=O)Cc2cc(NC(=O)Nc3ccccc3)ccc2O[C@H]1CN(C)S(=O)(=O)c1ccccc1,4.1,19.6,/,-0.9,70.0*[16.7 µM],4.4
O=C(O)CCCCNCc1ccccc1,4.3,/,/,/,-63.6,/
COc1ccc(CNC(=O)C[C@@H]2C[C@@H]3c4cc(NC(=O)CC5CC5)ccc4O[C@@H]3[C@@H](CO)O2)cc1,7.1,7.1,0.0,-3.0,-3.1[16.7 µM],-3.1
COc1ccc2c3c([nH]c2c1)[C@@H](CO)N(C(=O)c1cccnc1)CC31CN(C(=O)c2cccnc2)C1,-1.6,/,-12.6,-0.1,/,-7.9
COc1ccc(NC(=O)N(C)C[C@H]2OCCCC[C@H](C)Oc3ccc(NC(=O)CCCN(C)C)cc3C(=O)N([C@H](C)CO)C[C@@H]2C)cc1,4.8,-0.5,4.2,-1.9,-6.7[16.7 µM],-5.6
CNC[C@@H]1Oc2c(NS(=O)(=O)c3ccc(OC)cc3)cccc2C(=O)N([C@@H](C)CO)C[C@H]1C,/,/,14.4,/,/,/
Cc1nn2c(nc(N3CCCCC3)c3ccccc32)c1C=O,10.1,-14.9,-6.2,/,-4.9,8.3
C=CC1c2cc(OC)c(OC)cc2CC(C)N1Cc1ccc(OC)cc1 (configuration not stated),1.9,12.0,/,18.4*,-145.7[16.7 µM],56.4*
CCc1ccccc1N(C)S(=O)(=O)c1ccc(-c2cc(C)no2)s1,8.8,30.7,-48.3,8.2*,13.0,/
C/C=C(\C)C(=O)OC1CC(C)(C)C[C@H]2C3=CC[C@@H]4[C@@]5(C)CCC(O[C@@H]6O[C@@H](C(=O)O)[C@@H](O)C(O[C@@H]7OC[C@H](O)[C@@H](O)[C@@H]7O[C@@H]7OC(CO)C(O)[C@@H](O)[C@@H]7O)C6O[C@@H]6OC(CO)C(O)C(O)C6O)[C@@](C)(CO)[C@@H]5CC[C@]4(C)[C@]3(C)CC(O)[C@@]12CO (some centres not stated),-96.2,74.6*,/,-3.0,-22.8,23.9
CCOC(=O)c1ccc(N2C(=O)Cc3ccccc3C2=O)cc1,/,5.0,-7.5,2.0,12.2,-3.9
Cc1ccccc1-c1nc(CN2CCC(C(=O)NCCC3=CCCCC3)CC2)c(C)o1,-8.8,4.7,/,/,72.6*,/
CNC[C@@H]1Oc2ncc(-c3ccc(OC)cc3)cc2C(=O)N([C@H](C)CO)C[C@H]1C,3.8,-15.1,14.0,1.3,5.2[16.7 µM],6.3
C[C@@H]1CCCCO[C@H](CN(C)Cc2ccc3c(c2)OCO3)[C@H](C)CN([C@@H](C)CO)C(=O)c2cc(NC(=O)Nc3ccc4c(c3)OCO4)ccc2O1,-30.3,33.4,-18.4,3.7,14.4[16.7 µM],3.8
C[C@@H]1CN([C@H](C)CO)C(=O)Cc2cc(NC(=O)NC3CCCCC3)ccc2O[C@@H]1CN(C)Cc1ccc(C(F)(F)F)cc1,-9.5,/,-21.1,-5.1,4.6[16.7 µM],11.7
Cc1cc(Nc2ccc(Cl)cc2)nc(NCc2ccccc2)n1,0.2,8.6,299.5*,/,71.0*,/
CCN[C@H]1CN(CCCOC)S(=O)(=O)c2sc(S(N)(=O)=O)cc21,/,-4.8,/,10.0*,7.3,-0.7
SMILES,PGC1a acetyl inh,PAX8 inh HTS,GSIS activator,F508del corr,HIV Env fusion,EWS-Fli block
C[C@@H]1[C@@H](Sc2ccccc2)CC(=O)O[C@@H]1c1ccc(-c2ccccc2)cc1,/,23.6,/,-3.3,-17.8,12.6
Cc1c(Br)c([N+](=O)[O-])nn1CCCC(=O)Nc1sc2c(c1C#N)CCC2,/,/,-16.3,/,/,/
O=C(Nc1nc(COc2ccccc2)cs1)C12CC3CC(CC(C3)C1)C2,-1.8,/,-18.9,/,67.6*,/
Cc1nc2ccc(C(=O)N3c4ccccc4N=C(c4ccc(C(F)(F)F)cc4)C3C(=O)NC(C)(C)C)cc2[nH]1 (configuration not stated),/,-36.0,9.2,1.2,88.9*,-32.5
CN(C[C@@H]1N[C@H](CO)[C@@H]1c1ccccc1)C(=O)c1ccccc1F,/,/,-5.5,/,/,/
O=S(=O)(c1ccc(NCCCO)nc1)N1CCOCC1,/,-4.0,48.8*,2.0,9.0,-5.3
CC(=O)Nc1ccc(NC(=O)CN(c2ccc(C34CC5CC(CC(C5)C3)C4)cc2)S(C)(=O)=O)cc1,4.3,/,-4.6,/,92.9*,/
CCc1cccc(NC(=O)C2CCCN2S(=O)(=O)c2ccc3c(c2)n(C)c(=O)c(=O)n3C)c1 (configuration not stated),-7.4,14.9,45.8*,1.6,-5.0,-2.4
COCC(=O)Nc1ccc2c(c1)C(=O)N(C)C[C@@H](OC)[C@@H](C)CN(C)[C@H](C)CO2,-2.7,-7.2,2.4,2.1,59.7*[16.7 µM],2.6
Nc1[nH]c(C(=O)c2ccccc2)c(-c2ccccc2Br)c1C(=O)NCCc1c[nH]c2ccccc12,/,10.5,-11.4,-3.1,-27.7,-3.1
C[C@@H]1CCCCO[C@H](CN(C)CC2CCCCC2)[C@H](C)CN([C@H](C)CO)C(=O)c2cc(NS(=O)(=O)c3ccc(Cl)cc3)ccc2O1,-3.6,95.2*,-19.9,4.2,-13.0[16.7 µM],62.7*
CCCn1c(O)c(N=NC(=O)c2cccnc2)c2cc(Br)ccc21,-18.3,-3.8,40.9*,-2.4,11.9,22.5
O=C(CN1CCN(Cc2ccccc2F)C1=O)NC1CCCC1,5.5,-1.5,/,-1.2,-5.0,5.8
CCCC(=O)NC(c1ccccc1)c1ccc2cccnc2c1O (configuration not stated),33.5,78.8*,/,-0.2,-8.8,26.9
COc1ccc(CN2CC(=O)N3[C@H]4c5ccc(OC)cc5OC[C@@H]4[C@H](c4ccccc4)[C@]3(C)C2=O)cc1,/,9.9,-1.7,2.6,31.9,6.6
C[C@H]1CN([C@@H](C)CO)C(=O)Cc2cc(NC(=O)Nc3ccc(F)cc3)ccc2O[C@H]1CN(C)C(=O)Nc1ccccc1,-4.2,13.7,-6.0,-0.9,/,-5.2
CN(C[C@H](c1ccccc1)N(C[C@H](Cc1ccccc1)N(CCc1ccccc1)N=O)N=O)N=O,/,45.2,-5.9,-0.5,32.1,13.5
CCS(=O)(=O)Nc1ccc2c(c1)C(=O)N(C)C[C@H](OC)[C@@H](C)CN(C(=O)C1CCC1)[C@H](C)CO2,-10.1,-5.6,3.6,-0.5,61.0*[16.7 µM],-5.7
Cc1ccc(COC(=O)c2cc(S(=O)(=O)N3CCCCC3)ccc2N2CCOCC2)cc1,/,36.8,-4.6,2.4,76.1*,32.6

# Screening data from PubChem.
